An excerpt weighted towards active compounds, which were near 1.2% of everything screened.
gsp antagonist: gsp mutant antagonism. 340,000 compounds, 0.4% hits. Potency, µM (doses to about 76.9 µM), hits mostly inhibitors. gsp-mutant cells, cAMP HTRF, 30 min; calls by dose curve; cell line not stated here;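 also: intracellular cAMP measured with PDE inhibitor Ro 20-1724 present during compound exposure; nearly all actives have a fitted effect of over 65% in size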
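Cells in G418 medium, seeded 16-24 h, 37C; buffer exchange to DPBS + 1 mM CaCl2, 0.5 mM MgCl2, 0.05% BSA; cpds in DMSO + […] (300 uM stock), 30 min 37C; HTRF cAMP detection.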
RXFP1 antag: antagonists of human relaxin receptor RXFP1. Q9HBX9. HEK293-RXFP1, relaxin-stimulated cAMP HTRF, 30 min; active compounds read low. activity change, negative = inhibition, % at 57.5 µM. 350,000 compounds, 0.59% hits. AID 1259400;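 active = activity change of -60% or lower, but not beyond a set lower limit; inconclusive = change between -60% and -40%, or beyond the set limit; inactive = change above -40%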
Target sequence (Q9HBX9 whole entry, looked up): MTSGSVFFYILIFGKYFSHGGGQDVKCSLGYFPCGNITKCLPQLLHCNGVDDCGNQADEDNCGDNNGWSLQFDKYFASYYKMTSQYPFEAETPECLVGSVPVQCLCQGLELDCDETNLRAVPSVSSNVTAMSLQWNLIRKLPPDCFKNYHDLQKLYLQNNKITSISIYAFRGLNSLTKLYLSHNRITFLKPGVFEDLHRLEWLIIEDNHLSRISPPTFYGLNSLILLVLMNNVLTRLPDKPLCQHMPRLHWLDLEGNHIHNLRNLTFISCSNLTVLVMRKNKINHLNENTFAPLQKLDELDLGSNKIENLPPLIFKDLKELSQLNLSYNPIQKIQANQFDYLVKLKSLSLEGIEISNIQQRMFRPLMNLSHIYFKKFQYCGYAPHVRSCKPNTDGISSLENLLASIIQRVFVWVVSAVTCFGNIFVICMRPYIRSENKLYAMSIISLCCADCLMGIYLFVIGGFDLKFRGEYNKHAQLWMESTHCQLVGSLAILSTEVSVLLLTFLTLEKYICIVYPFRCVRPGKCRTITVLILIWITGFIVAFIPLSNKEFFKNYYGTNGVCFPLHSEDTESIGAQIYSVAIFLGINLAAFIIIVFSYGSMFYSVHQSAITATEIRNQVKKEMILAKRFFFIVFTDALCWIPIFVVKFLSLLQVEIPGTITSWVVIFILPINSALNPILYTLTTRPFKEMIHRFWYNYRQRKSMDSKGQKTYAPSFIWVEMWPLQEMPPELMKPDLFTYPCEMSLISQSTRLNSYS
RXFP1 agonist: agonists of human relaxin receptor RXFP1 | 370,000 compounds, 0.3% hits | HEK293T-RXFP1 cAMP TR-FRET, 30 min; response scale: percent of porcine relaxin response, buffer zero | Potency, µM (titrated, usually from 57.5 µM), most hits filed as activators | AID 2676 | Q9HBX9; active = well fitted activation curve with a large enough effect; inconclusive = small, poorly fitted or top-dose-only effect; also: nearly all actives have a fitted effect of over 60% in size
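HEK293T cells stably expressing RXFP1 were pretreated with the PDE4 inhibitor Ro 20174, exposed to compounds for 30 min at 37C, lysed, and cAMP was read by TR-FRET. Data normalized to buffer (basal) and 29 nM porcine relaxin (100%).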
gsp ag: activates gsp, the McCune-Albright syndrome mutation | gsp mutant cells, cAMP HTRF, 30 min | Potency, µM (doses to about 76.9 µM), usual class: activators | 340,000 compounds, 0.13% hits; active = well fitted activation curve with a large enough effect; inconclusive = small, poorly fitted or top-dose-only effect, or another doubt; inactive = no such curve, though single readings can be large or run the other way; cell line not stated here;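 also: phosphodiesterase inhibitor Ro 20-1724 added with compounds to block cAMP breakdown; nearly all actives have a fitted effect of over 60% in size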
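Cells stably selected in G418 were plated at 2000/well, grown 16-24 hr, then given compounds in DMSO with the PDE inhibitor […] (300 uM solution added) for 30 min at 37C; cAMP was read by HTRF.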
Akt phos inh: inhibitors of Akt phosphorylation; AID 651550; activity change, % for hits at 50 µM; Neuro2A IGF-stimulated pAkt S473 HTRF, 20 min; active compounds read low; 360,000 compounds, 0.32% hits; in the data active = activity change below about -80%; inconclusive = mostly about -51% to -80%
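Neuro2A cells in DMEM with 0.5% FBS, overnight at 37 deg C, given compound at single 50 µM final, then IGF (6 nM final) for 20 min at 37 deg C. Lysed; phospho-Akt Ser473 by HTRF after 24 h, 665/615 ratio.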
Large screens that a line does not name were inactive.

C=C(CC)C(=O)c1ccc(OCC(=O)O)c(Cl)c1Cl	gsp antagonist inconclusive, RXFP1 antag -71 (no result: gsp ag)
CNC(=O)c1cnn(-c2nc(N)c3ncn([C@@H]4O[C@H](CO)[C@@H](O)[C@H]4O)c3n2)c1	none (no result: gsp antagonist, RXFP1 agonist, gsp ag, Akt phos inh)
CCCS(=O)(=O)c1nc(S(=O)(=O)c2ccc(C)cc2)c(NCCCN2CCCC2=O)s1	gsp ag 2.8µM
COc1cc(NC(=O)c2cc3ccccc3cc2O)c(OC)cc1Cl	gsp antagonist 20µM, gsp ag inconclusive
CCCCNC(=O)/C(C#N)=C/c1ccc(F)cc1F	gsp antagonist 11µM
CC(C)N1C(=O)S/C(=C/c2ccc3c(c2)n(C)c(=O)n3C)C1=O	gsp ag inconclusive
CCc1ccc2nc(N(CCN(C)C)C(=O)c3ccc4ncsc4c3)sc2c1	RXFP1 antag -68
Cc1nnc(N2CCN(C(=O)Nc3cccc(C(F)(F)F)c3)CC2)c2nn(-c3ccccc3)c(C)c12	none (no result: gsp antagonist, gsp ag, Akt phos inh)
CC1CCN(S(=O)(=O)c2ccc([N+](=O)[O-])cc2)CC1	none
O=C(CCn1c(=S)[nH]c2cc3c(cc2c1=O)OCO3)N1CCc2ccccc2C1	none (no result: gsp antagonist, RXFP1 antag, gsp ag, Akt phos inh)
CCN(CC)c1ccc(C(=C2C=CC(=[N+](CC)CC)C=C2)c2ccc(S(=O)(=O)O)cc2S(=O)(=O)[O-])cc1	gsp antagonist inconclusive, RXFP1 antag -90 (no result: RXFP1 agonist)
CCOC(=O)C1=C(N)Oc2ccc3ccccc3c2C1c1cccc(O)c1 (configuration not stated)	none
CC(=O)c1c(C)[nH]c(C(=O)COC(=O)CNS(=O)(=O)c2ccccc2)c1C	none
CC(C)C(Cl)=NOC(=O)Nc1ccc(S(N)(=O)=O)cc1	RXFP1 antag -73 (no result: RXFP1 agonist)
O=C(Nc1ccncc1)Nc1cccc(Cl)c1Cl	none
COC(=O)c1cc(C(=O)OC)cc(N2C(=O)CN=C2Nc2nc(C)cc(C)n2)c1	gsp ag inconclusive, Akt phos inh -80%
COc1cc(-c2nc(C(N)=O)c3c(n2)n(-c2cccc(C)c2)c(=O)n3C)cc(OC)c1OC	none (no result: gsp antagonist, RXFP1 antag, gsp ag, Akt phos inh)
O=C(CCCn1c(=S)[nH]c2cc3c(cc2c1=O)OCO3)NC1CC1	RXFP1 antag -71.7
COc1ccc(-c2cc(C(=O)Oc3cccc(C)c3C)c3ccccc3n2)cc1	none (no result: gsp antagonist, gsp ag, Akt phos inh)
Clc1ccccc1OCCN1CCC(Cc2ccccc2)CC1	none
CC(=O)N(c1ccc2oc(=O)sc2c1)S(=O)(=O)c1ccccc1	none
O=C(NCc1ccc(Cl)cc1)C1CCCN(c2ncnc3onc(-c4ccc(F)cc4)c23)C1 (configuration not stated)	none (no result: gsp antagonist, gsp ag, Akt phos inh)
N#C/C(=C\Nc1ccccc1O)c1nc2ccccc2o1	gsp antagonist 50µM, RXFP1 antag inconclusive
CN1CCN(C2Cc3ccc(F)cc3Sc3cc(F)c(Cl)cc32)CC1 (configuration not stated)	none (no result: RXFP1 agonist)
CCOC(=O)C1=C(C)N=c2s/c(=C\c3ccc(OCC(=O)O)cc3)c(=O)n2C1c1ccc(Cl)cc1 (configuration not stated)	gsp antagonist inconclusive
CCC1(c2ccc(F)cc2)NC(=O)N(CC(=O)NCC(=O)Nc2cccc(C)c2C)C1=O (configuration not stated)	RXFP1 antag -79
N#Cc1c(-c2ccccc2)nc(SCC(=O)NC2CCCCC2)[nH]c1=O	RXFP1 agonist 22µM, gsp ag inconclusive
CCOC(=O)c1ccc(NC(=O)c2csc3c2CCCC3)cc1	RXFP1 antag -93 (no result: gsp antagonist, gsp ag, Akt phos inh)
O=C(NCC(c1cccnc1)N1CCc2ccccc2C1)C(=O)Nc1cccc(Cl)c1 (configuration not stated)	none (no result: gsp antagonist, gsp ag, Akt phos inh)
COc1ccc(-c2nnc(SCC(=O)NCCc3ccccc3)o2)cc1	gsp ag inconclusive, Akt phos inh -124%
COc1ccc(CC(=O)NCc2ccc3c(c2)CCN3C(=O)c2cccc(C)c2)cc1	RXFP1 antag -97 (no result: gsp antagonist, gsp ag, Akt phos inh)
CCc1ccc(N2C(=O)C(Cl)=C(N3CCOCC3)C2=O)cc1	none
COc1cccc(N2CCN(c3ncnc4c3[nH]c3ccccc34)CC2C)c1 (configuration not stated)	none (no result: gsp antagonist, RXFP1 antag, gsp ag, Akt phos inh)
O=C(c1ccc(N2CCN(C(=O)c3cccc(F)c3)CC2)cc1)c1cccc(F)c1	gsp antagonist 32µM
Cc1ccc(CNC(=O)C2c3ccccc3C(=O)N3CCc4ccccc4C23)o1 (configuration not stated)	gsp ag inconclusive, Akt phos inh -100%
O=[N+]([O-])c1ccc2nc(SCc3ccccc3Cl)sc2c1	gsp antagonist 25µM
CCOc1ccc(CCNC(=O)CCCn2c(=O)c3cccn3c3ccccc32)cc1	RXFP1 agonist inconclusive (no result: gsp antagonist, gsp ag, Akt phos inh)
COc1ccc(NC(=O)C/C(C)=N/NC(=O)c2ccco2)c([N+](=O)[O-])c1	RXFP1 antag -66.2, gsp ag inconclusive
CCCCCn1c(N2CCCC2)nc2c1c(=O)n(C)c(=O)n2C	gsp antagonist inconclusive
COC(=O)C1CCN(S(=O)(=O)c2cc3c4c(c2)CC(=O)N4CCC3)CC1	none (no result: gsp antagonist, gsp ag, Akt phos inh)
c1ccc(C(O[C@H]2CCCN(CCc3ccc4c(c3)OCO4)C2)c2ccccc2)cc1	RXFP1 antag -62 (no result: gsp antagonist, RXFP1 agonist, gsp ag, Akt phos inh)
COc1ccc(CCNC(=O)CSc2cn(CCNC(=O)c3cccc(C(F)(F)F)c3)c3ccccc23)cc1OC	none (no result: gsp antagonist, RXFP1 antag, gsp ag, Akt phos inh)
COC(=O)CS(=O)(=O)c1nc2ccccc2nc1N1CCCCC1	none (no result: gsp antagonist, RXFP1 antag, gsp ag, Akt phos inh)
CCC(C(=O)NCCc1ccc(SC)cc1)n1nc(C)c2c(C)n(-c3ccc(C)cc3)nc2c1=O (configuration not stated)	none (no result: gsp antagonist, gsp ag, Akt phos inh)
CN(C)CCCN(C(=O)c1ccc2c(c1)CCCC2)c1nc2c(F)cccc2s1	RXFP1 antag -74
CC[n+]1c(/C=C/Nc2ccccc2)sc2ccccc21	gsp antagonist 44.7µM
Oc1ccc(-c2csc(Nc3ccccn3)n2)cc1O	RXFP1 antag -63.1
Cc1ccc(Nc2nc(N/N=C/c3c[nH]c4ccccc34)nc(N3CCOCC3)n2)cc1	gsp antagonist 40µM
CCCn1c(SCC(=O)NCc2ccccc2)nnc1-c1ccncc1	Akt phos inh -115%
CC(=O)Nc1cccc(NC(=O)c2cc3c(=O)n4cccc(C)c4nc3n2C)c1	none (no result: gsp antagonist, gsp ag, Akt phos inh)
COc1ccc(N2CC(NC(=O)CCCc3ccccc3)CC2=O)cc1 (configuration not stated)	none (no result: gsp antagonist, gsp ag, Akt phos inh)
COc1ccc(N2CCN(C(=O)CCCCCn3c(=S)[nH]c4cc5c(cc4c3=O)OCO5)CC2)cc1	RXFP1 antag inconclusive, RXFP1 agonist inconclusive
CCN1CCN(CCCNC(=O)Cn2c(-c3cccs3)cc3cc(Cl)ccc32)CC1	RXFP1 antag -69 (no result: gsp antagonist, gsp ag, Akt phos inh)
CCCNC(=O)c1ccc2nc(-c3ccccc3)c(-c3ccccc3)nc2c1	Akt phos inh -120%
CCCc1[nH]nc2c1C(Cc1ccccc1)C(C#N)=C(N)O2 (configuration not stated)	Akt phos inh -106%
COc1ccc2nc(N3CCC(C)CC3)c(C#N)cc2c1	Akt phos inh -103%
Cc1ccc(Nc2c(-c3c[nH]c4ccccc34)nc3ccccn23)cc1	none (no result: gsp antagonist, gsp ag, Akt phos inh)
CC1CCC(C(=O)NC(C(=O)OCC(=O)c2ccc(Br)cc2)C(C)C)CC1 (configuration not stated)	none (no result: gsp antagonist, RXFP1 antag, gsp ag, Akt phos inh)
CCOc1ccc(NC(=O)c2ccc(NC(=O)N3CCSc4ncccc43)cc2)cc1	none (no result: gsp antagonist, gsp ag, Akt phos inh)
Oc1ccc(CNc2ccc(C(F)(F)F)cc2Cl)c2cccnc12	none (no result: gsp antagonist, RXFP1 antag, gsp ag, Akt phos inh)
COC(=O)c1sccc1S(=O)(=O)N(CC(=O)Nc1c(C)cccc1C)c1ccc(C)c(C)c1	none (no result: gsp antagonist, gsp ag, Akt phos inh)
O=C(Cn1c(=O)n(Cc2ccc(C(=O)NCc3ccccc3Cl)cc2)c(=O)c2ccccc21)Nc1ccc(F)c(Cl)c1	none (no result: gsp antagonist, RXFP1 antag, gsp ag, Akt phos inh)

Screens (PubChem)
